Assay results as given in PubChem BioAssay AID538 (PCMD, 2006).
In all, about 62,000 compounds went through this assay and about 100 (0.16%) were called active. This is one part of a sample in which actives are shown more often than they occur.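 The calls were made as follows: active = inhibition above 20% in each of the two 10-compound mixture wells holding the compound; inactive = the rest.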

What follows are molecules tested against Complement C1s subcomponent (Homo sapiens) (UniProt P09871) (assay: human C1s inhibition by compound pools – biochemical, 10-compound mixtures, primary screen (AID 538;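 also: 0% = enzyme wells lacking compound mixture and 100% = no-enzyme blank wells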)). Settings: purified C1s, fluorogenic AMC substrate, pooled mixtures; screened at 5 µM (by protocol).
Sequence of Complement C1s subcomponent (Homo sapiens) (P09871 16-437 limits assumed): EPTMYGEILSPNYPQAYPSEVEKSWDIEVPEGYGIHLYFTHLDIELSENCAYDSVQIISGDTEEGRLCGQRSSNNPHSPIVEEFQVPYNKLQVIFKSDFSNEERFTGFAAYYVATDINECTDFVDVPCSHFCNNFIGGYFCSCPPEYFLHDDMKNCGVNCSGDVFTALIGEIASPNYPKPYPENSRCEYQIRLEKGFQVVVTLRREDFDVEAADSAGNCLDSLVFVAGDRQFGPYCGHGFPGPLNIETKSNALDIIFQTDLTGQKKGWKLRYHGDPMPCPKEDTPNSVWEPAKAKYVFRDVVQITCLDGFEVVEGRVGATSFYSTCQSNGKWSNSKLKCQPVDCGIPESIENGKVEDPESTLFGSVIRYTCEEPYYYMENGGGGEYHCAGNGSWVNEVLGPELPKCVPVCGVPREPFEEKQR
Sequence of Complement C1s subcomponent (Homo sapiens) (P09871 438-688 limits assumed): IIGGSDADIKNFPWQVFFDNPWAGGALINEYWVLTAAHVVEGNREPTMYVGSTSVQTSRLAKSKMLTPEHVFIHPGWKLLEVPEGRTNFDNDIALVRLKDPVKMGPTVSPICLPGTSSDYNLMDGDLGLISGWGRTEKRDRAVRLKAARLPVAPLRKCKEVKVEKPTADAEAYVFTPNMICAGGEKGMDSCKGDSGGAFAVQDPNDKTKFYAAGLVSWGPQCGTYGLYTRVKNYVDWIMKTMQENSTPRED

Mean inhibition % of two 10-compound mixtures (stronger effect = higher value), active:
O=C1CCCC(O)=C1C=NCCc1ccccc1 50.4%
CC(C)(C)NC(=O)C(c1ccco1)N(Cc1ccc2c(c1)OCO2)C(=O)Cn1nnc2ccccc21 (centres undefined) 22%

Mean inhibition % of two 10-compound mixtures (stronger effect = higher value), inactive:
Cc1ccc(OCC(=O)Nc2ccc(-c3nc4ncccc4o3)cc2)cc1 -66.2%
Cc1nc2ccccc2c2oc(C(=O)NCC3CCCO3)cc12 (centres undefined) -97.9%
C#CCN1C(=O)C(O)(CC(=O)c2cc(OC)ccc2OC)c2ccccc21 (centres undefined) 11.6%
CN1CCCc2cc(C#N)c(=O)[nH]c21 -74.4%
Cn1c(SCC(=O)Nc2cccc(NC(=O)c3cccs3)c2)nnc1-c1ccncc1 -18.6%
O=C(CCc1ccccc1)Nc1ccc(NC(=O)C2CC2)nc1 3.19%
O=C(C(Cc1ccccc1)n1cccc1)N1CCN(C2CCCCC2)CC1 (centres undefined) 11.2%
COc1ccc(CCNC(=O)CN2CCC(n3nnc4cc(F)ccc43)CC2)cc1OC 2.77%
CCN(c1ccccc1)S(=O)(=O)c1cccc(C(=O)O)c1 -13.8%
Cc1c(NC(=O)Nc2ccccc2Cl)sc(=S)n1C -6.43%
COc1c(Br)cc2c(C)c(C(=O)N3CCOCC3)oc2c1Br 2.58%
CCCCCC(=O)Nc1ccc2oc(-c3ccncc3)nc2c1 -5.25%
Cc1ccccc1CSc1nnc(Cn2c(=O)sc3ccccc32)n1C 4.08%
CC(C)C(NC(=O)c1cccc(S(=O)(=O)N2CCOCC2)c1)C(=O)NCCc1ccccn1 (centres undefined) -12.8%
CCOC(=O)CCc1c(C)c2ccc(OCc3nn[nH]n3)c(C)c2oc1=O -25%
O=C(COc1ccc(F)cc1)N(CC1=CCS(=O)(=O)C1)c1ccccc1 4.83%
CCCC(C(=O)N1CCOCC1)N1C(=O)C2C3C=CC(C3)C2C1=O (centres undefined) -8.34%
COc1cccc(-n2c(SCC(=O)NC3CCCCC3)nc3n[nH]c(C)c3c2=N)c1 -13.5%
Cn1c(=O)c2c(nc(SCC(=O)Nc3ccccc3N3CCCCC3)n2C)n(C)c1=O -17.6%
CS(=O)(=O)N(C(=O)NC(=O)NC1CCS(=O)(=O)C1)C1CCCCC1 (centres undefined) -74.3%
CC1CCc2c(sc(NC(=O)c3ccc(Cn4cc(Br)cn4)o3)c2C(N)=O)C1 (centres undefined) -5.95%
O=C1c2ccccc2C(O)N1Cc1ccccc1 (centres undefined) -43.8%
COc1cccc(C(=O)Nc2c3c(nn2-c2cccc(C)c2C)CS(=O)(=O)C3)c1OC -0.81%
COc1ccc(NC(=O)CCNC(=O)Cn2ccc3ccccc3c2=O)c(OC)c1 13.2%
CC(NC(=O)c1cc(-c2ccccc2)on1)c1ccccc1 (centres undefined) -25.3%
Cc1ncc(CC(=O)n2cc(C(=O)c3cc(Cl)ccc3O)cn2)s1 8.66%
CCCn1c(=NC(C)=O)c(C(=O)OCC)cc2c(=O)n3ccccc3nc21 -168%
Cc1nc(Nc2ccc3c(c2)OCCO3)c2nnn(Cc3ccccc3Cl)c2n1 -7.66%
CCCN(CCC)C(=O)C1c2ccccc2Oc2ccccc21 -0.445%
CCN(Cc1ccncc1)C(=O)c1cccc(S(=O)(=O)N2CCOCC2)c1 2.16%
CC(CN1CCCCC1)OC(=O)c1ccccc1Cl (centres undefined) 2.23%
COC(=O)c1nc(NC(=O)c2ccc(Cl)cc2)n[nH]1 12.2%
O=C(c1ccc2c(c1)OCO2)N1CCNc2ccccc2C1 12.4%
COc1ccc(-n2c(SCC(=O)NCc3cccs3)nnc2-c2ccoc2C)cc1 1.91%
CC(C)n1c(NCc2c[nH]c3ccccc23)nc2ccccc21 -7.58%
Cc1occc1C(=O)N1CCCc2ccccc21 -1.12%
CSc1cccc(NC(=O)C2CCCN2S(=O)(=O)c2ccc3c(c2)CCC(=O)N3)c1 (centres undefined) -3.33%
COCCCNC(=O)COc1cc(C)c(Cl)c(C)c1 -0.425%
COC(=O)Cn1c(=NC(=O)CSCC(=O)Nc2cc(C)on2)sc2ccccc21 5.49%
N#Cc1ccccc1-n1c(N)c(C(=O)N2CCCC2)sc1=S -0.195%
CCC/C(O)=C1\C(=O)CC(C)(C)CC1=Nc1ccccc1OC 9.67%
O=C(CS(=O)(=O)c1cn(Cc2cccc(F)c2)c2ccccc12)N1CCCCC1 -0.735%
O=C(OC1CCOC1=O)c1ccc(-c2nc3ccccc3s2)s1 (centres undefined) 3.37%
Cc1nnc(C)n1/N=C/c1ccc(C(C)C)cc1 5.96%
Cc1ncn(C23CC4CC(CC(O)(C4)C2)C3)n1 0.845%
C=CCn1c(CC(=O)Nc2cccc(OC)c2)nnc1SCC(=O)NC1CCCCC1 -2.35%
O=c1[nH]nc(CSCc2ccccc2Cl)[nH]1 -7.92%
